Measured values: PubChem BioAssay AID1259336 (Sattelle Laboratory, UCL Respiratory, Division of Medicine, …, 2017)
Values without a mark were called inactive. The source made the active and inactive calls. No stated cut-off is given here; in the data, active means log2 fold change growth below about -1.8; inactive means the rest.

Experiment: C. elegans growth inhibition, whole organism, log2 fold change (AID 1259336);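 further: growth scored by imaging after five days at 20 °C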
Conditions: anthelmintic screen, active compounds read low

## CN1CCN(c2nccc3[nH]c(-c4ccc(F)c(F)c4)nc23)CC1
  log2 fold change growth: -0.373

## CNCC[C@H](Oc1ccc(C(F)(F)F)cc1)c1ccccc1
  log2 fold change growth: 0.102

## N#Cc1ccc(-c2ccc(OCC(N)=O)cc2)cc1
  log2 fold change growth: -0.349

## CC(=O)N1CCN(c2ccc(Oc3ccc(Cl)cc3O)cc2)CC1
  log2 fold change growth: 0.423

## COc1cccc2c(C)nc(N=C(N)N)nc12
  log2 fold change growth: 0.0276

## NC(N)=Nc1ccc(-c2ccc(-c3ccc(N=C(N)N)cc3Cl)o2)c(Cl)c1
  log2 fold change growth: 0.171

## C[C@H](c1ccc2c(c1)CCCC2)N(C)c1ncc2c(N)nc(N)nc2n1
  log2 fold change growth: 0.0756

## CCN(CC)C(=O)N1CCN(C)CC1
  log2 fold change growth: 0.355

## Cc1ccc2[nH]c3c(NCCN(C)C)ncnc3c2c1
  log2 fold change growth: 0.351

## CC(C)(C)c1cnc(NC(=O)c2ccccc2O)s1
  log2 fold change growth: 0.155

## N#Cc1nc(-c2ccccc2F)oc1NCCc1ccccc1
  log2 fold change growth: -0.468

## O=C(Nc1ccccc1-c1nc2c(C(=O)O)cccc2o1)c1ccccc1
  log2 fold change growth: -0.0236

## CNC1C(OC2C(OC3C(O)C(O)C(N=C(N)N)C(O)C3N=C(N)N)OC(C)C2(O)C=O)OC(CO)C(O)C1O (configuration not stated)
  log2 fold change growth: -0.00587

## Nc1ncc(-c2ccc(C(F)(F)F)nc2)cc1-c1ccc(C(F)(F)F)nc1
  log2 fold change growth: 0.0312

## COc1cccc(-n2nnnc2S(C)(=O)=O)c1
  log2 fold change growth: 0.157

## c1ccc(Oc2ccc(-c3cc(N4CCOCC4)n[nH]3)cc2)cc1
  log2 fold change growth: 0.348

## O=C(Nc1ccc(N2CCNCC2)nc1)c1oc(-c2ccccc2)nc1C(F)(F)F
  log2 fold change growth: -0.164

## CCc1cc(=O)n(C)c(S[C@@H](C)C(=O)Nc2ccc(F)cc2)n1
  log2 fold change growth: -0.417

## Cc1cccc(NC(=O)c2cc(S(=O)(=O)N(C)c3ccc(F)cc3)ccc2Cl)n1
  log2 fold change growth: -0.21

## OC[C@H]1O[C@@H](n2c3ccc(Cl)cc3c3c(-c4cc5ccccc5o4)ncnc32)C(O)[C@H]1O (some centres not stated)
  log2 fold change growth: -0.877

## O=C(N[C@H](Cc1ccccc1)C(=O)Nc1ccccc1N1CCOCC1)c1cccs1
  log2 fold change growth: 0.306

## Cc1[nH]n2c(=O)c3c(nc2c1-c1ccc(F)cc1)CCCC3
  log2 fold change growth: -0.19

## Cc1nnc(NCc2cccc(Cl)c2)c2ccccc12
  log2 fold change growth: 0.138

## CCCS(=O)(=O)N1CCC(CO)(Cc2ccccc2C(F)(F)F)CC1
  log2 fold change growth: 0.357

## NC(=O)c1cc(-c2ccsc2)ccc1OCCOc1ccccc1
  log2 fold change growth: 0.0714

## COc1ccc(-c2nnc3ccc(-c4cccc(C(C)C)c4)cn23)cc1OC
  log2 fold change growth: -0.151

## CCn1ncc2c(NC3CCOCC3)c(CNC(=O)c3ccnn3C)c(C)nc21
  log2 fold change growth: -0.407

## Cc1cc(Nc2ccncc2)n2nc(C)c(-c3ccccc3Cl)c2n1
  log2 fold change growth: -0.496

## CN(C(=O)c1cc2c(-c3cncnc3)cccc2[nH]1)c1ccccc1
  log2 fold change growth: -0.492

## COc1cc(C2=NCCN2)ccc1-c1cn(-c2cccc(C3=NCCN3)c2)nn1
  log2 fold change growth: -0.121

## O=C(Nc1ccc2c(c1)B(O)OC2)c1ccccc1C(F)(F)F
  log2 fold change growth: -8.94 (active)

## CCOC(=O)c1c(NC(=O)c2c(F)c(F)c(F)c(F)c2F)sc(C(N)=O)c1C
  log2 fold change growth: 0.119

## CC(C)(C)C(=O)N(CCCCCCN1C[C@H](O)[C@@H](O)[C@H](O)[C@H]1CO)C1CCCCCC1
  log2 fold change growth: -0.767

## CCOC(=O)c1cc(-c2csc(Nc3c(C)cc(C)cc3C)n2)on1
  log2 fold change growth: -0.726

## COc1ccccc1CNC(=O)c1cc(C2CC2)nc2c1cnn2C(C)C
  log2 fold change growth: -0.297

## NC[C@@H](c1cccs1)S(=O)(=O)c1ccccc1
  log2 fold change growth: 0.289

## COc1ccc(-c2cc(NC(=O)c3ccc(F)cc3Cl)ccc2OC)cc1
  log2 fold change growth: 0.039

## c1ccc(Oc2ccc(-c3cncc(-c4ccc5[nH]ccc5c4)n3)cc2)cc1
  log2 fold change growth: -1.03

## CC1CC1C(=O)NC1CCN(CC2(c3ccccc3)CCCCC2)CC1 (configuration not stated)
  log2 fold change growth: 0.347

## CN1CCN(S(=O)(=O)c2ccc(-c3ccc4c(Nc5ncc(Cl)cn5)ccnc4c3)cc2)CC1
  log2 fold change growth: 0.346

## COc1cc(N[C@@H](C)CCCN)c2ncccc2c1
  log2 fold change growth: -0.0147

## CC1(C)Cc2c(c(N3CCOCC3)nc3snc(Br)c23)CO1
  log2 fold change growth: 0.562
